Measured values as given in PubChem BioAssay (NCATS).
Results filed as inconclusive are left out. Activity calls are given as the source filed them. The call rests on the fitted dose curve; in most records, active means well fitted curve in the direction sought with a large enough effect; inconclusive means small, poorly fitted or top-dose-only effect, or another doubt; inactive means no such curve, though single readings can be large; an effect the other way counts as inactive or inconclusive.

Assays:
[1] = biological target: Nuclear receptor subfamily 1 group I member 3 (Homo sapiens) (UniProt Q14994); assay: qHTS for Constitutive Androstane Receptor (CAR) Agonist screened against the NCATS CANVASS Library (AID 1347373);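 further: every well also contained 1.5 µM PK11195 alongside the test compound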
Sequence of Nuclear receptor subfamily 1 group I member 3 (Homo sapiens) (Q14994 whole entry, looked up): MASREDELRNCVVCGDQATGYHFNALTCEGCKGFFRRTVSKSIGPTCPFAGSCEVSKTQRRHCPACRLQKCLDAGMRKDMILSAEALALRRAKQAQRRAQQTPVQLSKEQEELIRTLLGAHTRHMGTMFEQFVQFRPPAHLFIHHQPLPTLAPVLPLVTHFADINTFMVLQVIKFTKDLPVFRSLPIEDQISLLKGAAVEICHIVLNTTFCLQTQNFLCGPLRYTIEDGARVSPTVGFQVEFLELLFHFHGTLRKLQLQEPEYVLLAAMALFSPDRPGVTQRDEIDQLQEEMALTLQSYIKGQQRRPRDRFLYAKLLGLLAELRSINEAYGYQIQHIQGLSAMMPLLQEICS
Excerpt: Natural products and their derivatives continue to be wellsprings of nascent therapeutic potential. However, many laboratories have limited resources for biological evaluation, leaving their previously isolated or synthesized compounds largely or completely untested. To address this issue, the Canvass library of natural products was assembled (https://tripod.nih.gov/canvass), in collaboration with academic and industry researchers, for quantitative high-throughput screening (qHTS) across a diverse set of cell-based and biochemical assays. […] The library was formatted into 1536-well plates and evaluated in 50 qHTS (in an 11-pnt concentration series) bioassays with broad scope of disease-relevant mechanisms. The resulting data set from 50 different assays was then systematically analyzed to identify overall trends and specific natural products with interesting biological activities. […]
Material: A double-stable (hCAR and CYP2B6-2.2kb) transfected cell line, derived from human hepatoma (HepG2) cells, was utilized for the duration of the quantitative high-throughput screens. […] A first readout of fluorescence signal was acquired via the ViewLux (PerkinElmer) plate reader using a FITC dichroic mirror, excitation 405/10 nm filter, and emission 540/25 nm filter; and using 65 light energy, 1 second exposure, and 2x binning settings. […]

[2] = 10-beta competent E. coli microbial cell viability qHTS against the NCATS CANVASS Library (AID 1347376); further: series mostly up to about 46 µM
Procedure, shortened: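 Read-out: BacTiter-Glo ATP luminescence, taken 20 min after reagent addition. Beforehand, 10-beta competent E. coli at 0.2 OD had been incubated overnight at 37C with compounds at 11 concentrations.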

[3] = qHTS for H2AX Agonists against the NCATS CANVASS Library (AID 1347378);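 further: phospho-H2AX S139 level in CHO-K1 lysates by TR-FRET emission ratio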
Procedure, shortened: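 CHO-K1, 1000 cells/well, o/n 37C; cpd several conc, 3 hr 37C, 0.76% DMSO; lyse 30 min RT; cryptate anti-pH2AX(S139) + d2 anti-H2AX, 24 hr RT; HTRF 665/620.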

[4] = qHTS for Inflammasome Signaling Inhibitors: IL-1-beta AlphaLISA screen against the NCATS CANVASS Library (AID 1347379);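 further: human THP-1 cells primed with LPS then triggered with ATP; secreted IL-1B measured as AlphaLISA emission at 615 nm; lower signal means less IL-1B release which is the wanted effect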
Procedure, shortened: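 Secreted IL-1B from human THP-1 cells quantified by AlphaLISA 16 hr after compound addition (final up to 57.5 uM). A 1 hr compound pretreatment preceded inflammasome activation with 250 ng/mL LPS plus 1.25 mM ATP (final).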

[5] = qHTS for Antimalaria activity screened against the NCATS CANVASS Library (AID 1347380);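 further: Plasmodium falciparum strain Dd2 asexual parasites grown in red blood cells; series mostly up to about 29 µM; nearly all actives have a fitted effect of over 40% in size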
Excerpt: Natural products and their derivatives continue to be wellsprings of nascent therapeutic potential. However, many laboratories have limited resources for biological evaluation, leaving their previously isolated or synthesized compounds largely or completely untested. To address this issue, the Canvass library of natural products was assembled (https://tripod.nih.gov/canvass), in collaboration with academic and industry researchers, for quantitative high-throughput screening (qHTS) across a diverse set of cell-based and biochemical assays. […] The library was formatted into 1536-well plates and evaluated in 50 qHTS (in an 11-pnt concentration series) bioassays with broad scope of disease-relevant mechanisms. The resulting data set from 50 different assays was then systematically analyzed to identify overall trends and specific natural products with interesting biological activities. […] The proliferation assay assesses the ability of compounds to inhibit the proliferation and/or have cytotoxic effects (72 hr) against the asexual erythrocytic growth of Plasmodium falciparum Dd2, as determined by a SYBRGreen fluorescence assay. […]
Malaria-screen protocol: Assay adopted from Plouffe et al. 2008 PNAS 105: 9059; PMID: 18579783. […] The fluorescence signal was read using the EnVision (PerkinElmer) plate reader (bottom read) using a 485/14 nm excitation and 535/25 nm emission filters.

[6] = Inflammasome Signaling qHTS Counterscreen: IL-1-beta AlphaLISA counterscreen against the NCATS CANVASS Library (AID 1347381);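 further: cell-free check with purified IL-1β in medium and no THP-1 cells; series mostly up to about 57 µM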
Procedure, shortened: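 Purified IL-1-beta (4 pg/well) + compound, 11-pt conc. series; acceptor beads 6 ug/mL + biotin-Ab 0.6 nM final, 1 h RT; SA-donor 24 ug/ml final, 30 min dark RT; read ex 680/em 615.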

[7] = Cytotoxicity qHTS for assessment of Hepg2 cells membrane integrity screened against the NCATS CANVASS Library (AID 1347387)
Excerpt: Natural products and their derivatives continue to be wellsprings of nascent therapeutic potential. However, many laboratories have limited resources for biological evaluation, leaving their previously isolated or synthesized compounds largely or completely untested. To address this issue, the Canvass library of natural products was assembled (https://tripod.nih.gov/canvass), in collaboration with academic and industry researchers, for quantitative high-throughput screening (qHTS) across a diverse set of cell-based and biochemical assays. The pure (>85% purity by liquid chromatography/mass spectrometry [LC/MS]) Canvass library of 346 natural products were submitted by 45 academic laboratories and companies around the world. […] The library was formatted into 1536-well plates and evaluated in 50 qHTS (in an 11-pnt concentration series) bioassays with broad scope of disease-relevant mechanisms. The resulting data set from 50 different assays was then systematically analyzed to identify overall trends and specific natural products with interesting biological activities. […] The amount of fluorescence is proportional to the number of lysed cells. […]
Membrane Integrity-screen protocol: 1. […] The fluorescence signal was measured using the EnVision plate reader (PerkinElmer) using a 560 nm excitation and 590 nm emission filters.

[8] = qHTS assay for small molecule disruptors of mitochondrial membrane potential screened against the NCATS CANVASS Library (AID 1347389); further: series mostly up to about 46 µM; nearly all actives have a fitted effect of over 60% in size
Procedure, shortened: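 Mitochondrial membrane potential in HepG2: 1 h compound treatment (11-point concentration series), 30 min m-MPI dye at 37C, then dual fluorescence of J-aggregates (ex 540/em 590) and monomers (ex 490/em 535); lower red/green ratio indicates depolarization.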

[9] = Secretion counterscreen for inhibitors of the SERCaMP assay screened against the NCATS CANVASS Library (AID 1347390);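 further: light from luciferase secreted into medium read as a measure of general secretion; series mostly up to about 77 µM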
Procedure, shortened: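 SH-SY5Y-GLuc STOP cells; 4 h attach; cpds 0.001 - 77 uM (qHTS, 11 pts), 20 h 37C/5% CO2; coelenterazine in glow buffer; luminescence, 5 s exposure.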

[10] = qHTS for activators of Nrf2/ARE signaling pathway screened against the NCATS CANVASS Library (AID 1347391); further: nearly all actives have a fitted effect of over 60% in size
Procedure, shortened: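 Eleven-point qHTS, 16 h treatment of HepG2 cells carrying an ARE-driven beta-lactamase reporter; CCF4 ratio read (405 nm excitation, 460 and 530 nm emission), with CellTiter-Glo ATP luminescence for viability.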

Measured: outcome

CN1CCC[C@@H]1c1cccnc1
inactive: all assays above
